# Screening results as filed in PubChem.
# The list is not random: actives were taken first. Their share in the collection is about 1.7%.
# TRHR agonist-1 – activates the human TRH receptor; P34981; TRHR cells, calcium flux fluo-8, FDSS agonist mode; activation, % at 2 µM; hit rate 0.18% among 360,000; in the data active means activation above about 30%; further: 0% is about no effect
#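 In this calcium-flux screen, cells bearing human TRHR are dye-loaded with fluo-8, baselined for 10 cycles, then exposed to library compounds; positive kinetic calcium responses during the agonist phase mark hits, with TRH as control.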
# KCNH2 3.1 block – inhibitors of human KCNH2 3.1 potassium channel isoform | hit rate 0.95% among 340,000 | activity change, % (tested at about 1.8 µM) | U2OS KCNH2 3.1, thallium flux FluxOr; stronger effect = lower value;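 active means maximum activity change below -70%; inconclusive means maximum activity change from -70% to -50%; inactive means maximum activity change above -50%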;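 further: thallium influx rate constant from kinetic fluorescence after stimulation buffer; on the % scale 0 is the no-effect control and ±100 the full control effect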
#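 Channel expression came from 3.1 mutant virus (1.77 x 10^8 /mL) applied to suspended U2OS cells for 4 h. Flux was tracked with FluxOr dye plus Red40 quencher, and kinetic rate constants normalized to controls.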
# TRPML1 agonist – agonists of human TRPML1 channel | activation, % (test concentration not listed) | hit rate 0.12% among 410,000 | Q9GZU1 | TRPML1-expressing cells, Ca2+ dye fluorescence, FDSS; in the data active means activation above about 50%; inconclusive means mostly about 30% to 49%; further: 0% is about no effect
# Target sequence (Q9GZU1 whole entry, looked up): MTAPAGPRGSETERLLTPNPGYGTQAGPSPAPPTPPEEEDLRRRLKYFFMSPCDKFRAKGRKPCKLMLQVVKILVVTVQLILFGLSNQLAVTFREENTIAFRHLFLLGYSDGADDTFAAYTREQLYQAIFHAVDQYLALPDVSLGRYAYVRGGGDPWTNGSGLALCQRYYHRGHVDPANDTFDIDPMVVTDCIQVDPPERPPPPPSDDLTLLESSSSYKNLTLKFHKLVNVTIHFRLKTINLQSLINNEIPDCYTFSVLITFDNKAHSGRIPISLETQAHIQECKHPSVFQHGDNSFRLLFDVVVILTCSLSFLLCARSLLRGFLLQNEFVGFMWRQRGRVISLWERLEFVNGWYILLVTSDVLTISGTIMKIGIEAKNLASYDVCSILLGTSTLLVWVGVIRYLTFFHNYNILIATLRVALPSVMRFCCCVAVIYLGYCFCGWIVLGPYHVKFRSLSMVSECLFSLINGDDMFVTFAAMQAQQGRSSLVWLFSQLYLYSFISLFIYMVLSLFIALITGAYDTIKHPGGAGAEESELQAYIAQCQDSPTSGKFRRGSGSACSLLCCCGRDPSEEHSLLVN
#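 TRPML1-DL cells, Tet-induced overnight (~16 h, 37 degrees C), loaded 45-90 min at room temperature with Ca8 no-wash calcium dye plus quencher. FDSS fluorescence: 10 s baseline, compound pin-transfer, 110 s agonist read, then EC80 54-4 (4uM final) and 110 s antagonist read.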
# TRPML1 inh – inhibitors of human TRPML1 channel. activity change, negative = inhibition, % (test concentration not listed). hit rate 0.02% among 390,000. TRPML1-inducible cells, Ca2+ dye fluorescence, FDSS; stronger effect = lower value; inhibition of EC80 agonist-evoked calcium signal; in the data active means activity change below about -50%; inconclusive means between about -30% and that limit;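 further: stimulus is agonist 54-4 at its EC80 concentration; on the % scale 0 is the no-effect control and ±100 the full control effect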
#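 TRPML1-DL cells, Tet-induced overnight (~16 h, 37 °C) at 1,500 cells/well, were loaded with Ca8 no-wash dye plus quencher for 45-90 min at room temperature. Compounds were pinned during FDSS kinetic reading; agonist 54-4 at EC80 (4 uM final) then added.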
# KCNH2 WT inh – inhibitors of human wildtype KCNH2 potassium channel; U2OS, BacMam KCNH2, thallium flux FluxOr; stronger effect = lower value; hit rate 0.37% among 340,000; Q12809; activity change, % at 1.84 µM; AID 720551;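 active means maximum activity change below -70%; inconclusive means maximum activity change between -70% and -50%; inactive means maximum activity change above -50%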; further: on the % scale 0 is the no-effect control and ±100 the full control effect
#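 U2OS cells transduced with wild-type KCNH2 virus are loaded with FluxOr dye for 45 min, and thallium flux is measured in kinetic reads before and after stimulation buffer. Rate constants are normalized to DMSO controls.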
# TRHR enhancer-1 – TRH receptor (human) allosteric enhancement. TRHR cells, fluo-8 calcium fluorescence, EC20 TRH enhancement. enhancement, % at 2 µM. hit rate 0.66% among 360,000; in the data active means enhancement above about 30%; further: 0% is about no effect
#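 Enhancer read-out: after compound pinning and an initial kinetic agonist-mode read, an EC20 of TRH (10 nM final) was injected and fluo-8 calcium signal (Ex 480/Em 530) followed at 1 s/cycle for 100 cycles in TRHR-expressing cells.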
# TRHR enhancer-2 – human TRH receptor allosteric enhancement confirmation; shares compounds with TRHR enhancer-1; TRH receptor cell assay, enhancer confirmation qHTS; activity change, negative = inhibition, % at 46.1 µM; 970 tested, under 10 active; AID 493076;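 further: compound effect scored on response to added TRH at EC20 of 10 nM; 0% is about no effect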
# TRHR agonist-2 – human TRH receptor agonism confirmation; shares compounds with TRHR enhancer-1; TRHR-expressing cells, agonist activation read-out; Potency, µM (top dose mostly 46.1 µM), for the others: at the top dose activation, most hits filed as activators; hit rate 8% among 970; AID 493078; further: potency means the concentration at half of the fitted maximal effect; 0% is about no effect; nearly all actives have a fitted effect of over 75% in size
# Numbers without * were called inactive; ? = inconclusive; / = no result given. Unless noted, the call rests on the fitted dose curve; in most records, active means well fitted curve in the direction sought with a large enough effect; inconclusive means small, poorly fitted or top-dose-only effect, or another doubt; inactive means no such curve, though single readings can be large; an effect the other way counts as inactive or inconclusive.
SMILES,TRHR agonist-1,KCNH2 3.1 block,TRPML1 agonist,TRPML1 inh,KCNH2 WT inh,TRHR enhancer-1,TRHR enhancer-2,TRHR agonist-2
COc1ccc(NC(=O)c2ccc(-c3nn(C)c(=O)c4ccccc34)cc2)cc1,-1,4,0,14,7,44*,5,-1%
COc1ccc(Nc2nc(N3CCCCC3)c3ccccc3n2)cc1,0,-13,0,-2,7,-3,/,/
Cc1ccc(SCC(Cc2ccccc2)N2CCN(C)CCC2=O)cc1 (centres undefined),/,/,1,2,/,/,/,/
COc1cc(/C=C2\SC(=S)N(C(Cc3ccccc3)C(=O)O)C2=O)ccc1O (centres undefined),34*,-2,11,1,-9,4,0,?
CC(C)c1c(C(=O)N/N=C/C=C/c2ccccc2)nnn1-c1nonc1N,0,-10,4,2,-8,76*,9,1%
N#CCSc1ccccc1NC(=O)CN1C(=O)C2CC=CCC2C1=O (centres undefined),7,-1,5,-15,1,2,/,/
NC(=O)c1c(NC(=O)c2ccccc2C(=O)O)sc2c1CCCC2,0,-3,-1,4,-9,-12,/,/
COc1ccc2nc(NC(=O)C3CC(=O)N(c4ccc5c(c4)OCCO5)C3)sc2c1 (centres undefined),0,6,0,6,2,49*,?,-1%
Cc1ccc(NC(=O)NN2CCN(C)CC2)cc1C,0,5,0,-11,18,41*,5,-1%
N#CC1=CC2CN(Cc3ccccc3)C1C1C(=O)N(c3ccccc3)C(=O)C21 (centres undefined),/,8,2,8,1,/,/,/
CC(=O)N/C(=C\c1cccc([N+](=O)[O-])c1)C(=O)NC1CCCCC1,-4,?,-2,-15,-6,28,/,/
CCOc1ccc(N(Cc2nnc3n2CCCCC3)C(=O)Nc2cccc(C)c2)cc1,0,8,0,44,3,58*,-5,1%
CS(=O)(=O)c1ccc(Cl)c(NC(=O)COC(=O)c2c(Cl)cccc2Cl)c1,-2,-4,0,-5,-1,41*,2,2%
CC(=O)Nc1ccc(S(=O)(=O)NCCC(=O)OCC(=O)N2CCN(C(=O)c3ccco3)CC2)cc1,1,8,0,-11,5,46*,-7,-1%
Cc1ccc(CNC(=O)CCc2c(C)nc3c(c(C)nn3-c3ccc(C)cc3)c2C)cc1,-3,-11,0,1,-13,-3,/,/
CCOC(=O)c1ccc(NC(=O)CSc2nnnn2C2CCCCC2)cc1,-1,8,-1,2,3,3,/,/
C/C=C/c1ccc(OCCCCNCc2ccco2)c(OC)c1,0,-4,0,-19,8,69*,?,?
CCCOc1ccc(NC(=O)CC2C(=O)N(c3cccc(C)c3)C(=O)N2CCc2ccncc2)cc1 (centres undefined),0,/,0,0,/,3,/,/
COc1cc(/C=C2\SC(=S)N(Nc3ncc(C(F)(F)F)cc3Cl)C2=O)ccc1O,47*,-10,1,0,-3,26,1,?
O=C(NN1C(=O)/C(=C/c2ccc(O)c(O)c2)SC1=S)c1ccccc1,29,1,4,-15,15,10,?,?
CCc1ccccc1NC(=O)NC1CCCCC1,0,-2,0,-3,-2,48*,-3,0%
CC(=O)NC(c1cccc([N+](=O)[O-])c1)c1ccc2cccnc2c1O (centres undefined),-1,-1,0,10,16,-2,/,/
CCn1c2ccccc2c2cc(CNCCCN3CCOCC3)ccc21,0,5,-1,6,-5,43*,14,3%
Cc1ccc(/C=N/NC(=O)c2ccccc2OCc2cccc(Br)c2)o1,0,0,2,-7,-16,58*,5,1%
O=C(CCc1nc2ccccc2c(=O)[nH]1)Nc1cc(Cl)ccc1N1CCCC1,-1,-5,3,8,-2,47*,-2,-1%
SMILES,TRHR agonist-1,KCNH2 3.1 block,TRPML1 agonist,TRPML1 inh,KCNH2 WT inh,TRHR enhancer-1,TRHR enhancer-2,TRHR agonist-2
COC(=O)c1c(NC(=O)C2COc3ccccc3O2)sc2c1CCN(C(=O)OC)C2 (centres undefined),/,2,0,0,9,/,/,/
CN(C)/C=C/c1onc(-c2c(Cl)cccc2Cl)c1C#N,0,2,1,10,0,44*,4,?
CCOC(=O)Cc1c(-c2cccc(Cl)c2)nc2c3ccccc3ccn12,/,/,0,/,/,/,/,/
O=C(NC(=S)Nc1cccc2c(O)cccc12)c1ccccc1[N+](=O)[O-],0,5,0,-18,-12,50*,-2,0%
CCc1ccc2oc(-c3ccc(C)c(NC(=O)COc4ccc(Cl)cc4)c3)nc2c1,/,/,0,/,/,/,/,/
O=C(Cc1ccccc1)N1CCN(c2ccccc2F)CC1,-1,4,0,-1,-5,48*,-5,2%
COc1ccc(N2C(=O)CC(Sc3nc(C)cc(C)c3C#N)C2=O)cc1 (centres undefined),0,0,0,12,0,41*,-4,1%
CS(=O)(=O)c1ccc(Cl)c(NC(=O)CN2CCCC2c2ccc3c(c2)OCCCO3)c1 (centres undefined),0,2,-2,5,-18,46*,-23,1%
CC(C)c1ccc(N(CC(=O)NCCCN2CCOCC2)S(=O)(=O)c2ccccc2)cc1,0,2,0,-13,16,48*,-2,2%
COc1cc(/C=N\NC(=O)CNC(=O)C(c2ccccc2)c2ccccc2)ccc1O,0,0,3,0,-3,-2,/,/
CCCC(=O)Nc1cccc2c1CCCC2,0,3,-1,3,-2,49*,-1,0%
CC(C)C(OC(=O)CNC(=O)c1ccccc1)C(=O)Nc1cc(C(F)(F)F)ccc1Cl (centres undefined),1,/,/,/,/,-6,/,/
Cn1c(NCc2cccnc2)nc2cc(-c3cccc(C(=O)NCCO)c3)sc2c1=O,/,/,-1,/,/,/,/,/
